Experimental data published in PubChem BioAssay (EPA / NIEHS).
Activity calls are given as the source filed them. Rule for the calls: active = hit-call score of the fitted dose curve at least 0.9, where 1 is the maximum; inactive = score below 0.9.

read-out: Interleukin-8 (IL8), CXCL8 (gene 3576); test: BSK_MyoF_IL8: BioMAP Diversity Plus: MyoF Assay for Interleukin-8 (IL8) Biomarker Activity (AID 2284261); conditions: primary human lung fibroblasts
Experimental: BSK_MyoF is a cell-based, multiplexed-readout assay that uses lung fibroblasts, […], with measurements taken at 24 hours after chemical dosing in a microplate: 96-well plate.BSK_MyoF_IL8 is an assay component measured in the BSK_MyoF assay. It measures IL-8 antibody related to regulation of gene expression using ELISA technology.Data from the assay component BSK_MyoF_IL8 was analyzed at the endpoint, BSK_MyoF_IL8, in the positive analysis fitting direction relative to DMSO as the negative control and baseline of activity. Using a type of binding reporter, gain or loss-of-signal activity can be used to understand protein changes. To generalize the intended target to other relatable targets, this assay endpoint is annotated to the 'cytokine' intended target family, where the subfamily is 'interleukins'.
The levels of cell surface (or secreted, indicated by the prefix "s") biomarker endpoints were measured by ELISA. Overt cytotoxicity to cells in confluent adherent cultures (all systems other than the BT system) was assessed by measuring total protein levels using sulforhodamine B (SRB) staining in parallel cultures at the time of biomarker measurements, indicated as SRB endpoints. For proliferation assays for adherent cell types, individual cell types are cultured at sub-confluence and relative cell numbers quantified by SRB staining at time points optimized for each system (48 h: 3C and CASM3C systems; 72 h: BT and HDF3CGF systems; 96 h: SAg system). SRB was performed by staining cells with 0.1% SRB after fixation with 10% TCA and reading wells at 560 nm.Viability and proliferation of PBMC (T cells) was quantified by Alamar Blue reduction for the SAg and BT systems. For PBMC viability (referred to as PBMC Cytotoxicity within the assay endpoint names), cells were plated (75,000/well in a 96-well plate) and then chemical samples added for 1 h before addition of activators, SEB and TSST-1 (20 ng/mL final concentration each). Cells were incubated for 90 h. Then, Alamar Blue (20 uL/well) (Invitrogen, Cat DAL1100) was added for 6 h, and the plates were read with a fluorescence microplate reader at 546/580 nm (excitation/emission). For PBMC proliferation, cells were plated and activated as above but incubated for only 16 h prior to addition of Alamar Blue. Plates were read after 6 h.

SMILES	outcome	AC50
CSCCC=O	inactive	–
CC(C)(C)CC(C)(C)c1ccc(OCCOCC[N+](C)(C)Cc2ccccc2)cc1	–	5 µM (active)
CCC(C)c1cc([N+](=O)[O-])cc([N+](=O)[O-])c1OC(=O)OC(C)C (stereo not drawn)	–	35.8 µM (active)
Oc1c(Cl)cc(Cl)c(Cl)c1Cc1c(O)c(Cl)cc(Cl)c1Cl	–	13 µM (active)
C=C(C)C(=O)OCC(CC)(COC(=O)C(=C)C)COC(=O)C(=C)C	inactive	–
COc1cc(Cl)c(OC)cc1N	inactive	–
COc1ccc(CCN2CCC(Nc3nc4ccccc4n3Cc3ccc(F)cc3)CC2)cc1	–	7.38 µM (active)
CS(=O)(=O)c1ccc(C2=C(c3ccccc3)C(=O)OC2)cc1	inactive	–
CN(C)C(=O)Nc1ccc(Oc2ccc(Cl)cc2)cc1	inactive	–
C=C(C)C(=O)OCCOCCOCCOC(=O)C(=C)C	inactive	–
c1ccc2cc(Nc3ccc(Nc4ccc5ccccc5c4)cc3)ccc2c1	inactive	–
CCN(CC)C(=O)N(CC)CC	inactive	–
O=C1OC[C@H](Cc2cccc(O)c2)[C@H]1Cc1cccc(O)c1	inactive	–
C1=CC2C3C=CC(C3)C2C1 (stereo not drawn)	inactive	–
CCCCCC(C=O)=Cc1ccccc1	inactive	–
c1ccc(Oc2ccccc2)cc1	inactive	–
c1ccc(CCc2ccccc2)cc1	inactive	–
CC=Cc1ccc(OCC)c(O)c1	inactive	–
CCCCOC(=O)CCCCCCCC(=O)OCCCC	inactive	–

SMILES	outcome	AC50
CC(=O)Nc1ccc(C(=O)CCl)cc1	–	29.6 µM (active)
CCCCCCCCCCCCCCCC(=O)OC/C=C(C)/C=C/C=C(C)/C=C/C1=C(C)CCCC1(C)C	inactive	–
O=C1OC2(c3ccccc31)c1ccc(O)c(Br)c1Oc1c2ccc(O)c1Br	inactive	–
C=C(C)C(=O)OCCOCCOCCOCCOC(=O)C(=C)C	inactive	–
O=C1c2ccccc2C(=O)c2c(O)ccc(O)c21	inactive	–
CC(=O)c1c(C)c([N+](=O)[O-])c(C(C)(C)C)c([N+](=O)[O-])c1C	inactive	–
CN(C)C(=S)SC(=S)N(C)C	inactive	–
CC(C)(N=C=O)c1cccc(C(C)(C)N=C=O)c1	inactive	–
CC(=O)C1(C)CC2=C(CCCC2(C)C)CC1C (stereo not drawn)	inactive	–
COc1ccc(OC)c(N=Nc2c(O)ccc3ccccc23)c1	–	0.0788 µM (active)
CCCCN(CCCC)C(=O)N(CCCC)CCCC	inactive	–
C[C@@H]1CCN(C(=O)[C@H](CCCN=C(N)N)NS(=O)(=O)c2cccc3c2NC[C@H](C)C3)[C@@H](C(=O)O)C1	inactive	–
CC1(C)C2=CCCC(C)(C)[C@]23CC[C@H]1C3	inactive	–
CN(c1nccc(=O)[nH]1)C1CCN(c2nc3ccccc3n2Cc2ccc(F)cc2)CC1	inactive	–
C=C(C)[C@H]1CC=C(C)C(=O)C1	inactive	–
CC(C=O)Cc1ccc(C(C)(C)C)cc1 (stereo not drawn)	inactive	–
Cc1cc(CCC(=O)OCCOCCOCCOC(=O)CCc2cc(C)c(O)c(C(C)(C)C)c2)cc(C(C)(C)C)c1O	inactive	–
IC(I)I	inactive	–
Clc1cc(Cl)c(-c2c(Cl)c(Cl)cc(Cl)c2Cl)cc1Cl	–	7.14 µM (active)
